Experiment [1] addresses Lysosomal acid glucosylceramidase (Homo sapiens) (UniProt P04062). The experiment is described as follows: Glucocerebrosidase-p2 (AID 348; in the data active = potency below about 10 µM; note: potency is the fitted concentration of half-maximal effect). As to conditions: purified GBA, blue fluorogenic substrate, 40 min. A digest of the protocol: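 Normal human glucocerebrosidase (0.2 nM) with blue fluorogenic substrate (80 uM final) in citrate/phosphate pH 5.9 with 10mM sodium taurocholate, 0.01% tween-20; 40 min RT, NaOH/glycine stop; fluorescence Ex 365/Em 440; AC50 from a titration from 0.6 nM upwards.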

The nature of experiment [2]: AP1 Signaling Pathway (AID 357; active = well fitted curve in either direction with a large enough effect, not every such curve was filed as active;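 note: ME-180 reporter cells stimulated with EGF at its EC50 level; % is set by controls: 0 for no effect and ±100 for the full control effect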). The conditions noted are these: ME-180 AP-1-bla reporter, EGF-induced, beta-lactamase ratio, 5 h; at 7.69 µM (top of the series) unless noted. A digest of the protocol: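 AP-1-bla ME-180 cells, Opti-MEM + 0.5% dialyzed FBS, plated overnight 37 °C. Cpd titration + EC50 EGF, 5 h 37 °C. CCF4 2.5 h RT; ex 405, em 460/530 ratio → %activity, AC50.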

In experiment [3] the target is Cytochrome P450 1A2 (Homo sapiens) (UniProt P05177). The experiment in a line: p450-cyp1a2 (AID 410; calls by dose curve; note: potency is the fitted concentration of half-maximal effect). As to conditions: recombinant CYP1A2, luciferin-ME demethylation, luminescence; series mostly up to 57 µM. A digest of the protocol:
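20nM CYP1A2, 100uM Luciferin-ME (=Km), 100mM KPO4; cpd 10 min RT; +NADPH regen, 60 min RT; stop/detect 20 min; luminescence. Normalized to furafylline 57 uM = full inhibition.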

The nature of experiment [4]: NFAT Signaling Pathway (AID 444; active = well fitted curve in either direction with a large enough effect, not every such curve was filed as active;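 note: carbachol stimulus at about its EC50 of 1 µM final; % is set by controls: 0 for no effect and ±100 for the full control effect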). As to conditions: Jurkat NFAT-bla M1, carbachol, beta-lactamase ratio, 5 h; at 7.69 µM (top of the series) unless noted. A digest of the protocol: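 Read-out: CCF4 FRET ratio (460 nm/530 nm) after 1 h RT dye loading, used for %activity and AC50 from titration series. Cells: Jurkat NFAT-β-lactamase/M1 line, treated with compound plus 1 uM carbachol for 5 h, 37 °C.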

The target in experiment [5] is Glucocorticoid receptor (Homo sapiens) (UniProt P04150). The experiment is described as follows: GR-EFC Redistribution (AID 451; calls by dose curve; note: potency is the fitted concentration of half-maximal effect). The conditions noted are these: CHO-K1 GR-EFC translocation, beta-gal luminescence, 2 h. A digest of the protocol: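 Translocation of GR-ED fusion to nuclear EA restores b-gal, read by luminescence after 1 h room-temperature detection. Engineered CHO-K1 biosensor cells, 1,000/well, exposed 2 h at 37 C to titrations up to 46 uM final.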
Sequence of Glucocorticoid receptor (Homo sapiens) (P04150 whole entry, looked up, the tested form may be a part): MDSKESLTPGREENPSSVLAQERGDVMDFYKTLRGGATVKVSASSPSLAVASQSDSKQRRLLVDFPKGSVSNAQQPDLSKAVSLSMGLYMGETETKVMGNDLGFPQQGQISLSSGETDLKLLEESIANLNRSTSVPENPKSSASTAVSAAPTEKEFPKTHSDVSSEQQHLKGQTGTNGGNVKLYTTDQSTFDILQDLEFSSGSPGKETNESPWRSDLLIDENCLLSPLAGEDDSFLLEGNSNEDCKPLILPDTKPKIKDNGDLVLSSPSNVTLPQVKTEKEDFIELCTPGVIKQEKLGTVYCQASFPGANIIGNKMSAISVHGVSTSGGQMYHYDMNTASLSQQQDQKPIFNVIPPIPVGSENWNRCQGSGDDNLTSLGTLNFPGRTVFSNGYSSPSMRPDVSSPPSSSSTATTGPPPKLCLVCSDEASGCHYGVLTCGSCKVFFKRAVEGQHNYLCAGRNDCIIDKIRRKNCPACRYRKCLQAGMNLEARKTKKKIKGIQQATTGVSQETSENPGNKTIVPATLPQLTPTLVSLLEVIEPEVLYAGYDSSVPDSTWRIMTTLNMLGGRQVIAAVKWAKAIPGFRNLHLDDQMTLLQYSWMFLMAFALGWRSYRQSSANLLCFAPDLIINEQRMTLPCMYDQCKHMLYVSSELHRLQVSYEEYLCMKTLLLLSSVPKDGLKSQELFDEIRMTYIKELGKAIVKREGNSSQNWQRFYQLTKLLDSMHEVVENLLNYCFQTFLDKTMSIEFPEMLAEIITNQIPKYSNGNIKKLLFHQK

In experiment [6] the target is Mitogen-activated protein kinase 10 (Mus musculus) (UniProt Q61831). The experiment in a line: JNK3 AlphaScreen Assay (AID 530; active = well fitted curve in either direction with a large enough effect, not every such curve was filed as active;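 note: kinase came from lysate of stimulated human HepG2 cells; signal reports phosphorylation of biotinylated GST-cJun 1-79 at Ser73 with 10 µM ATP; % is set by controls: 0 for no effect and ±100 for the full control effect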). As to conditions: JNK3 lysate, c-Jun phosphorylation; series mostly up to 57.1 µM. The essentials:
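Kinase buffer: 20 mM Tris-HCl pH 7.6, 10 mM MgCl2, 1 mM DTT, 0.1 mM Na3VO4, 0.01% Tween-20; ATP 10 uM. Substrate biotin-GST-cJun(1-79), enzyme from activated HepG2 lysates. Detection by Ser73 phospho-antibody AlphaScreen.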
On the technique in general: Alpha assays give light when donor and acceptor beads are brought close together.

In experiment [7] the target is Cytochrome P450 3A4 (Homo sapiens) (UniProt P08684). The experiment in a line: qHTS Assay for Inhibitors and Substrates of Cytochrome P450 3A4 (AID 884). Note: potency is the fitted concentration of half-maximal effect; nearly all actives have a fitted effect of over 50% in size. As to conditions: recombinant CYP3A4, Luciferin-PPXE luminescence; series mostly up to 57.1 µM. The essentials: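 Luminescent readout of luciferin produced by CYP3A4 (20 nM) dealkylation of Luciferin-PPXE, 25 uM (its KM). NADPH-driven reaction ran 60 min at RT after 10 min compound preincubation; data scaled to 57 uM ketoconazole as 100% inhibition.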
Sequence of Cytochrome P450 3A4 (Homo sapiens) (P08684 whole entry, looked up): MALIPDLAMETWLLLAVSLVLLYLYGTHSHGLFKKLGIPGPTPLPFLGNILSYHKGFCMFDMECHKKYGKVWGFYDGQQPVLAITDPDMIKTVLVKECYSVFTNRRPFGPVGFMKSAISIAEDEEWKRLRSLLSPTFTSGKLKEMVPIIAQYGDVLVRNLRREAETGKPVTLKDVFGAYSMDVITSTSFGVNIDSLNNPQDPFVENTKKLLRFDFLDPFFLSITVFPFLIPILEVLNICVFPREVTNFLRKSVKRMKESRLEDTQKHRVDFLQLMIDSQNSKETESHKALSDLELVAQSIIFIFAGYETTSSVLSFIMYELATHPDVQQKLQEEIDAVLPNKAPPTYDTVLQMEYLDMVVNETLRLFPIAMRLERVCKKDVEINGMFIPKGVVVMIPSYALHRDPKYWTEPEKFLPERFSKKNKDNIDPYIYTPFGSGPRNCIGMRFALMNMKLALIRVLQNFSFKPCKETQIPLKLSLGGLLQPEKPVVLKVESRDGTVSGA
In general terms: qHTS replaces the single test concentration by a dilution series.

Experiment [8] has the same target. The experiment is described as follows: qHTS Assay for Activators of Cytochrome P450 3A4 (AID 885). Note: nearly all actives have a fitted effect of over 65% in size. As to conditions: recombinant CYP3A4, Luciferin-PPXE luminescence, 60 min; series mostly up to 57.1 µM. The essentials:
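Luminescent readout of luciferin formed from 25 uM Luciferin-PPXE (KM level) by 20 nM CYP3A4 in 200 mM KPO4, with 60 min NADPH-driven reaction at room temperature after 10 min compound exposure. Ketoconazole (57 uM) defined 100% inhibition.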

The target in experiment [9] is Dual specificity protein kinase CLK4 (Homo sapiens) (UniProt Q9HAZ1). The experiment is described as follows: qHTS Assay for Inhibitors of CDC-like Kinase 4 (ADP-Glo Assay) (AID 1771). Note: nearly all actives have a fitted effect of over 70% in size. Note: potency is the fitted concentration of half-maximal effect. The conditions noted are these: recombinant CLK4, ADP-Glo luminescence; series mostly up to 80 µM. The essentials:
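25 nM Clk4, 100 uM RS peptide, 1 uM ATP (final); 2 mM MgCl2, 0.5 mM EGTA, 2.5 mM DTT, 0.01% Triton X-100; 1 hr RT. ADP-Glo readout: ATP depletion 45 min, conversion/luciferase 30 min, luminescence.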

The target is the same in experiment [10]. The experiment is described as follows: qHTS Assay for Inhibitors of CDC-like Kinase 4 (ADP-FP Assay) (AID 1795). Note: % is set by controls: 0 for no effect and ±100 for the full control effect; nearly all actives have a fitted effect of over 60% in size. The conditions noted are these: Transcreener ADP fluorescence polarization; series mostly up to 50 µM. A digest of the protocol: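 Recombinant human Clk4 (6.25 nM) phosphorylated RS repeat peptide (100 uM) with 1 uM ATP in Tris pH 7.5/MgCl2/EGTA/DTT/Triton buffer for one hour. ADP was quantified by Transcreener competitive fluorescence polarization against an ADP calibration curve.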

Experiment [11] has as its target Ubiquitin carboxyl-terminal hydrolase 1 (Homo sapiens) (UniProt O94782). The experiment in a line: Inhibitors of USP1/UAF1: Pilot qHTS (AID 504865).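 Note: rhodamine fluorescence freed from ubiquitin-rhodamine substrate followed over time; top concentration of the series differs between compounds; % is set by controls: 0 for no effect and ±100 for the full control effect; nearly all actives have a fitted effect of over 35% in size.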 The conditions noted are these: purified USP1/UAF1, Ub-rhodamine cleavage fluorescence; series mostly up to 54.9 µM. The essentials:
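USP1/UAF1 complex (1nM) preincubated with compound 15 min at room temperature, then Ub-Rho substrate (150nM final) added. Fluorescence read kinetically at 480/540 nm, 6 reads every 60 seconds. Buffer: 50mM HEPES pH 7.8, 0.5mM EDTA, 0.1 mg/ml BSA, 1mM TCEP, 0.01% Tween-20.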

Experiment [12] can be described thus: Primary qHTS for small molecule stabilizers of the endoplasmic reticulum resident proteome: Secreted ER Calcium Modulated Protein (SERCaMP) assay (AID 1508630). Note: % is set by controls: 0 for no effect and ±100 for the full control effect. As to conditions: SH-SY5Y GLuc-SERCaMP (Gaussia luciferase released on ER calcium loss) secretion, thapsigargin, luminescence; series mostly up to 38.4 µM. The essentials: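 The SH-SY5Y reporter protocol was run at 3 concentrations up to 38.3 uM (primary) or 11 concentrations (follow-up): 16 h compound, 100 nM thapsigargin for 4 h, then extracellular luciferase luminescence.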

The nature of experiment [13]: Stat Signaling Pathway (AID 446; active = well fitted curve in either direction with a large enough effect, not every such curve was filed as active). As to conditions: ME-180 (cervical carcinoma) SIE beta-lactamase reporter, IL-6 stimulated, 5 h; at 7.69 µM (top of the series) unless noted. A digest of the protocol:
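FRET read-out (405 nm excitation, 460/530 nm emission) of a beta-lactamase reporter under a STAT-inducible element in ME-180 cervical carcinoma cells. Cells with compound receive 40 pM IL-6 for 5 h. Values are normalised to AC90 stimulation and AC90 JAK-inhibitor controls.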

Experiment [14] has as its target Glucocorticoid receptor (Homo sapiens) (UniProt P04150). The experiment is described as follows: GR-GFP Redistribution (AID 450;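 active = compounds whose dose series gives a full or clear partial fitted curve of increased nuclear translocation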; note: potency is the fitted concentration of half-maximal effect). The conditions noted are these: U2OS GR-GFP nuclear translocation, laser cytometry, 2 h.
The target in experiment [15] is Cytochrome P450 2C19 (Homo sapiens) (UniProt P33261). The experiment in a line: qHTS Assay for Inhibitors and Substrates of Cytochrome P450 2C19 (AID 899). Note: potency is the fitted concentration of half-maximal effect; nearly all actives have a fitted effect of over 60% in size. The conditions noted are these: recombinant CYP2C19, luciferin-H EGE luminescence; series mostly up to 57.1 µM. The essentials:
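5nM enzyme + 10uM Luciferin-H EGE (=KM), 50mM KPO4; cpd pin-transferred, 10 min 37C; NADPH regen, 60 min 37C; stopped w/ luciferin detection reagent, 20 min; luminescence. Normalized to 57uM ketoconazole (AC100).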

For experiment [16], the target named is 3',5'-cyclic-AMP phosphodiesterase 4B (Homo sapiens) (UniProt Q07343). The experiment is described as follows: qHTS Assay for Inhibitors of PDE-IV (AID 607; active = well fitted activation curve with a large enough effect in the main read-out, with a control signal flat, not every such curve was filed as active; note: % of control where 0% means no effect). As to conditions: HEK293 ACTOne CNG channel cells, membrane potential fluorescence; series mostly up to 22.9 µM. The essentials:
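Cell-based read-out of cAMP via a modified cyclic nucleotide-gated channel and membrane potential dye (535/590 nm) in HEK293 cells expressing PDE4 endogenously. Compounds tested up to 22.9 uM final; 100 uM RO 20-1724 reference.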

Structures are written as SMILES. Values without a mark were called inactive. Inconclusive results are not listed. Calls of active or inactive are those of the source. Unless noted, calls come from the whole dose curve; as a rule, active = well fitted curve in the direction sought with a large enough effect; inconclusive = small, poorly fitted or top-dose-only effect, or another doubt; inactive = no such curve, though single readings can be large; an effect the other way counts as inactive or inconclusive.

Sequence of Ubiquitin carboxyl-terminal hydrolase 1 (Homo sapiens) (O94782 whole entry, looked up): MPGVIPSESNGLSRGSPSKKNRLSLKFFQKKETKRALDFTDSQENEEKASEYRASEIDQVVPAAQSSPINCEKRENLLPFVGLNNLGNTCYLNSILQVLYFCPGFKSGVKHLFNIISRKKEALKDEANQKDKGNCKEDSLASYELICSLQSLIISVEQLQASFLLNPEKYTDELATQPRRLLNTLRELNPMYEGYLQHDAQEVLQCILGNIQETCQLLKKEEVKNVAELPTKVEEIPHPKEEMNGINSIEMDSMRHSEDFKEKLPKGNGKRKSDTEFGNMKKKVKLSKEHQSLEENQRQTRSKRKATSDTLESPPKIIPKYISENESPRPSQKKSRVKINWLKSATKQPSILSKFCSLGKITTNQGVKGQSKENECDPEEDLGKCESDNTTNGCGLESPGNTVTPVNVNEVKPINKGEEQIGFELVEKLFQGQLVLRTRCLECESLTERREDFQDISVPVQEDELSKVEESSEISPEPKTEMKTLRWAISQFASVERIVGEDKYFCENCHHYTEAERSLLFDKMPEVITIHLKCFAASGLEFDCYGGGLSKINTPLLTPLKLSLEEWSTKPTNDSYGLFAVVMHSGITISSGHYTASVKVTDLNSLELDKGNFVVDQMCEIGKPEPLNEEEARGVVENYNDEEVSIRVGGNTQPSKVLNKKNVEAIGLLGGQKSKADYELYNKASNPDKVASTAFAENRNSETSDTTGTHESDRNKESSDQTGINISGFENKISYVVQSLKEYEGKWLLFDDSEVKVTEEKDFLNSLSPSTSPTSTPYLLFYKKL
Sequence of Lysosomal acid glucosylceramidase (Homo sapiens) (P04062 whole entry, looked up): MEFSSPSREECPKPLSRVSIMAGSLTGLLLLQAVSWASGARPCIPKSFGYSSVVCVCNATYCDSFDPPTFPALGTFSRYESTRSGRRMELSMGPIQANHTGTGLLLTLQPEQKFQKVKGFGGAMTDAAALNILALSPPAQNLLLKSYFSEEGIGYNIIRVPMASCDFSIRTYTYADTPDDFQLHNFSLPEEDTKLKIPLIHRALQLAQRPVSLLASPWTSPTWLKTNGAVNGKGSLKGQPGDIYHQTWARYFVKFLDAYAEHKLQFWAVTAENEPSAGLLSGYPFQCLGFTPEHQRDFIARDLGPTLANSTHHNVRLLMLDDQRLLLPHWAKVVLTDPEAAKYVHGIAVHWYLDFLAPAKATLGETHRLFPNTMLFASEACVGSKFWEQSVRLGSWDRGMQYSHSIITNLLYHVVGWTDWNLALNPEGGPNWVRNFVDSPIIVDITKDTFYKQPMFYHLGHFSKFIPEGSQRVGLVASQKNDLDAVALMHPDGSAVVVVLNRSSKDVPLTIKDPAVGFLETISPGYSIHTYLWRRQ
Sequence of 3',5'-cyclic-AMP phosphodiesterase 4B (Homo sapiens) (Q07343 whole entry, looked up): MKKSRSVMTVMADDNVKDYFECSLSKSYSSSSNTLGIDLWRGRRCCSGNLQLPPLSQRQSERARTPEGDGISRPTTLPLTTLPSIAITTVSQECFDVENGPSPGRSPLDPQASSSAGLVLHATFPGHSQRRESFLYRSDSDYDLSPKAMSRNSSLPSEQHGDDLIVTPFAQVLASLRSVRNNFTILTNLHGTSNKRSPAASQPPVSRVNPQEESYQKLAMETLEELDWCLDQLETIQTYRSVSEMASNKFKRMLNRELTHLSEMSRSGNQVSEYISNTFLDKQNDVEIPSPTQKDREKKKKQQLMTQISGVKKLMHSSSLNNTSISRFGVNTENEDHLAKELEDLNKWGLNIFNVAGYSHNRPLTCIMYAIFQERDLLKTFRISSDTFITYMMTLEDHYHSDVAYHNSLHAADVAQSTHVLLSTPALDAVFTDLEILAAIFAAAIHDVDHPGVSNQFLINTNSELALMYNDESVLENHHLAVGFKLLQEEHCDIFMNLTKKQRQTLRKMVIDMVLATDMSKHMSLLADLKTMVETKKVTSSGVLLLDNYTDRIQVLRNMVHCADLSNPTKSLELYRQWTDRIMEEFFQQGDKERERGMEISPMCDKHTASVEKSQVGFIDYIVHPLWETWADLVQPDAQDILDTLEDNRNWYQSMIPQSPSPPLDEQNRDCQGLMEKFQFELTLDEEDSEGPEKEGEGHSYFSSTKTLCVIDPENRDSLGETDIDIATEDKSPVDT
Sequence of Dual specificity protein kinase CLK4 (Homo sapiens) (Q9HAZ1 whole entry, looked up): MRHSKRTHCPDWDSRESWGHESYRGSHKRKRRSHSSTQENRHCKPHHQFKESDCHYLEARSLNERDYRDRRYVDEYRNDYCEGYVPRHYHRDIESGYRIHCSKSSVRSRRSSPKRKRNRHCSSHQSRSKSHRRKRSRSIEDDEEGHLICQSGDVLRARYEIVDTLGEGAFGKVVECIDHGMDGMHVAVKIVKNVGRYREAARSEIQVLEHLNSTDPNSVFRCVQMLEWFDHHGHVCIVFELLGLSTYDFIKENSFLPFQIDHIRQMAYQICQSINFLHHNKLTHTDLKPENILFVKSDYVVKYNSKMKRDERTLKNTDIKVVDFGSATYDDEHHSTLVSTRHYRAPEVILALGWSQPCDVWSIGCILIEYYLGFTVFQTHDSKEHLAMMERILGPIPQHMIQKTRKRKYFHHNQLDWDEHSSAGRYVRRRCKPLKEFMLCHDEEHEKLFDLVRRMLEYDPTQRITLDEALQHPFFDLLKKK
Sequence of Cytochrome P450 1A2 (Homo sapiens) (P05177 whole entry, looked up): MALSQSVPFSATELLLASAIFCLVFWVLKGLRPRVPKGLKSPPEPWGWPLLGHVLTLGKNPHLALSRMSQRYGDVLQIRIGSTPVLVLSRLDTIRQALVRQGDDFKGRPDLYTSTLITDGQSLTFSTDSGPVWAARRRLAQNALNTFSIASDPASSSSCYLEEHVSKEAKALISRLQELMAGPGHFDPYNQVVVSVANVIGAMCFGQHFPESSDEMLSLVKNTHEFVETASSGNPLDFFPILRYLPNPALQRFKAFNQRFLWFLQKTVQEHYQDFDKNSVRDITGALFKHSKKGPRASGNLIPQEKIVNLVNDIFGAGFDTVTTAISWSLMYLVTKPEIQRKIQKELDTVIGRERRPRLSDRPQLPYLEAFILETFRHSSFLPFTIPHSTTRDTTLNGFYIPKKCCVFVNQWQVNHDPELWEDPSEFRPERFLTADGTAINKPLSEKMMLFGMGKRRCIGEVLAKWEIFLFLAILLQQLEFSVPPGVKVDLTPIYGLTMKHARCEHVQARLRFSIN
Sequence of Cytochrome P450 2C19 (Homo sapiens) (P33261 whole entry, looked up): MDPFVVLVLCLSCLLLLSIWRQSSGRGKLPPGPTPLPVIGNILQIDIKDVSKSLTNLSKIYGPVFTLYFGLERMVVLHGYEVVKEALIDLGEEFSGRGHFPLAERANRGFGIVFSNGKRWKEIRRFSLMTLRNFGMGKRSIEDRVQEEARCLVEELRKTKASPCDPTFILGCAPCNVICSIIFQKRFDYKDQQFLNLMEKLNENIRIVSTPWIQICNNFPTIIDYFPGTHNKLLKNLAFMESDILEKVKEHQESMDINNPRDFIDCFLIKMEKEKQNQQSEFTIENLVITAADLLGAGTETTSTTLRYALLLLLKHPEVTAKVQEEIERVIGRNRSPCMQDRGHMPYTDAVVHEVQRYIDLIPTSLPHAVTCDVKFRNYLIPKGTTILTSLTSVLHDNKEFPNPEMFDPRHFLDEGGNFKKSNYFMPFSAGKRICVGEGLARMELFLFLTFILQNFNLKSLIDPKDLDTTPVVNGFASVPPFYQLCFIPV

`CC(=O)NCCNc1ncnc2ccc(-c3ccccc3C(F)(F)F)cc12`: the Potency is more than 11.4 µM in experiment [1]; 10 µM (active) in [3]; more than 46 µM in experiment [5]; 6.31 µM (active) in [7]; 31.6 µM (active) in experiment [9]. The activity change, negative = inhibition was 12.5% in [2] and 6.87% in experiment [4]. The Potency result in experiment [6], in experiment [8], in [10] and in experiment [11] was “inactive” in each case. Also, in experiment [12], the outcome was inactive.
Turning to `O=c1c(CCc2ccccc2)nc2cncnc2n1Cc1ccccc1Cl`, the Potency in experiment [1] was more than 11.4 µM; in experiment [3], 12.6 µM (active); in experiment [14], more than 46 µM; in experiment [5], more than 46 µM; in [15] it was 5.01 µM (active). Also, the activity change, negative = inhibition in experiment [4] was -6.53%. The activity, negative = inhibition in [13] is -12.1%. Moreover, the Potency result in experiment [6], in experiment [8], in experiment [9], in experiment [10] and in experiment [11] was “inactive” in each case. The result in [12] was inactive.
For the compound `Cc1cnc(CNc2cc(-c3cccnc3)ncn2)cn1`, the activity change, negative = inhibition in [2] was -14.2%; in experiment [4] it was -1.2%. The Potency in experiment [3] is 15.8 µM (active); in [14], more than 46 µM; in [5], more than 46 µM; in experiment [9], 31.6 µM (active). Further, in experiment [13], the activity, negative = inhibition is -0.57%. Also, the Potency result in experiment [6], in experiment [16], in [8], in experiment [10] and in experiment [11] was “inactive” in each case. Besides, the result in experiment [12] was inactive.
In the case of `Cc1cnc(CNc2ncncc2-c2ccoc2)cn1`, the Potency in experiment [1] was more than 11.4 µM; in experiment [3] it was 12.6 µM (active); in [14], more than 46 µM; in experiment [5] it was more than 46 µM; in experiment [7], 2 µM (active). Also, the figures for the activity change, negative = inhibition in experiment [2] and in experiment [4] were 0.489% and -1.22%, respectively. The activity, negative = inhibition in experiment [13] is 3.39%. The Potency result in [6], in experiment [16], in [8], in [9] and in experiment [11] was “inactive” each time. Also, the result in experiment [12] was inactive.
As for `Cc1cnc(CNc2nc(-c3ccccc3C(F)(F)F)nc3ccccc23)cn1`, the Potency in experiment [1] is more than 11.4 µM; in [3], 12.6 µM (active); in [14], more than 46 µM; in [5], more than 46 µM; in experiment [7], 5.01 µM (active). Further, the activity change, negative = inhibition in experiment [2] was -16.3%; in experiment [4], 12.8%. Moreover, the activity, negative = inhibition in [13] was -2.08%. Further, the Potency entry in experiment [6], in experiment [16], in experiment [8], in experiment [9] and in experiment [10] was “inactive” each time. Further, the result in experiment [12] was inactive.
Regarding `Fc1ccc(Nc2ccnc(-c3ccc4c(c3)OCO4)n2)cc1`, the Potency was more than 11.4 µM in experiment [1]; 0.631 µM (active) in experiment [3]; more than 46 µM in [14]; more than 46 µM in [5]; 2 µM (active) in [7]; 2 µM (active) in experiment [15]. Also, the Potency in experiment [9] was 31.6 µM (active). Further, the values for the activity change, negative = inhibition in [2] and in experiment [4] were 8.72% and -0.562%, respectively. Moreover, in experiment [13], the activity, negative = inhibition was -6.41%. Also, the Potency entry in experiment [6], in experiment [8] and in experiment [10] was “inactive” in each case. For the same compound, the outcome in experiment [12] was inactive.
